Assay results as given in PubChem BioAssay AID624330 (Southern Research Specialized Biocontainment Screening …, 2012).
Screen size: about 340,000 compounds; about 2,100 (0.62%) were called active.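 The calls were made as follows: active = first-screen hits whose inhibition reached a set limit at any dose in the follow-up dose series; inconclusive = inhibition above the set first-screen limit but never retested; inactive = the rest.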 A selection follows. Potency and affinity values are given separately.

biological target: Rac GTPase-activating protein 1 (Homo sapiens) (UniProt Q9H0H5); assay: MgcRacGAP GTPase-activating activity inhibitors, confirmation, biochemical, ADP Hunter fluorescence, primary and confirmatory (AID 624330); details: MgcRacGAP-stimulated Rac1 GTP hydrolysis, at 30 µM, hits give high values, GST-tagged Rac1 F28L mutant substrate;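 also: fluorescence reports GDP produced by GAP-driven GTP hydrolysis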
Sequence (Q9H0H5 whole entry, looked up): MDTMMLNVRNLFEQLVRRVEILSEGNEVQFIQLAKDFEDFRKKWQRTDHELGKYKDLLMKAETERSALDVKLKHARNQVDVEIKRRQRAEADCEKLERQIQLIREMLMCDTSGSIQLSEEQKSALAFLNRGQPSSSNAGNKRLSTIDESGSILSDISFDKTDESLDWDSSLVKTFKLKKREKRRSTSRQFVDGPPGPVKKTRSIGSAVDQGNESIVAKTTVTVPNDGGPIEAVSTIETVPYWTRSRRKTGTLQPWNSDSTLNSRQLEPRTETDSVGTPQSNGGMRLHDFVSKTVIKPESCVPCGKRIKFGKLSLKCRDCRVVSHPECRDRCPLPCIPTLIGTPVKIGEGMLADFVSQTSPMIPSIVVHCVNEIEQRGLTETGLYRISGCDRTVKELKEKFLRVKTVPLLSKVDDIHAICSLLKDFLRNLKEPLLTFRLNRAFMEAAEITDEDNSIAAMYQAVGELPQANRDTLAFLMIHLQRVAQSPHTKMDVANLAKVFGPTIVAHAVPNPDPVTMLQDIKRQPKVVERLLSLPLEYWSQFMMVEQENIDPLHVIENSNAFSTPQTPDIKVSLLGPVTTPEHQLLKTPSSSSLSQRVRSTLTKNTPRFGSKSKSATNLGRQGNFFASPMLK

inhibition, inactive:
Cc1ccc[n+](CC(=O)c2ccc(Br)cc2)c1C -7.12%, Nc1ccccc1C=C1Cc2ccccc2C1=O 3.76%, CC(C)c1ccc(OCC(=O)NCc2ccco2)cc1 6.29%, O=C(NCc1ccco1)c1ccc(COc2ccc(Cl)cc2)cc1 -1.23%, Cc1noc(C)c1S(=O)(=O)Nc1ccc2c(c1)C(=O)N([C@H](C)CO)C[C@@H](C)[C@@H](CN(C)Cc1ccc3c(c1)OCO3)O2 1.37%, CC(=O)Nc1ccc(S(=O)(=O)N2CCC(N3CCCC3)CC2)cc1 18.2%, Cc1ncc([N+](=O)[O-])n1Cc1cccc2ccccc12 5.41%, CCCNC(=O)NC(=O)COC(=O)CNS(=O)(=O)/C=C/c1ccccc1 6.44%, O=c1c2ccccc2sn1-c1ccc(S(=O)(=O)N2CCCC2)cc1 21.2%, Cn1sc2ccccc2c1=O 18%, Cc1ccc(Cn2c(=O)sc3ccccc3c2=O)cc1 5.22%, O=C(O)c1cn(-c2ccc(F)cc2)c(=O)c2ccccc12 8.79%, COc1ccc(Cn2c(=O)sc3ccccc3c2=O)cc1 3.77%, O=c1sc2ccccc2c(=O)n1Cc1ccccc1F 7.23%, O=C(c1sc2ccccc2c1Cl)N1CCN(c2ccc(F)cc2)CC1 3.37%, COc1ccc(-n2c(=O)c3ccccc3c3ccccc3c2=O)cc1 11.5%, COc1ccc(NC(=O)COC(C)=O)cc1Cl 3.23%, CCOc1ccc(S(=O)(=O)NCCC(=O)NCC(c2cccs2)N(C)C)cc1 (stereo not drawn) 8.66%, C#CCNc1cc(C)nc2ncnn12 1.75%, CC(C)CNC(=S)N(CCO)Cc1cc2cc3c(cc2[nH]c1=O)OCO3 14.8%, CC(=C1SC(=S)NC1=O)c1ccccc1 -4.42%, O=C(/C=N/NC(=O)c1ccc(Cl)cc1Cl)c1ccccc1 15%, COc1ccccc1-n1c(SCC(=O)NC2CCCCC2)nc2c(c1=O)SCC2 12.8%, COc1ccc(C(=O)Nc2ccccc2NC(=O)c2ccco2)cc1OC 11%, C/C(=C\C(=O)c1ccc(F)cc1)Nc1ccc(N2CCOCC2)cc1 15.3%, O=C(NCCNC(=O)Nc1ccc(Cl)cc1)Nc1ccc(Cl)cc1 0.54%, CCCCNC(=S)Nc1ccc(Cl)cc1 8.23%, CCOc1ccccc1CNC(=O)C1CCN(c2nn3c(=O)cc(C)nc3s2)CC1 10.9%
